# Measurements published in PubChem BioAssay AID504652 (National Center for Advancing Translational Sciences (NCATS), 2011).
# “And” between values parts separate entries of the source, which are not always exact repeats. Equal values may be shown once. Screen size: about 360,000 compounds; about 11,000 (3.1%) were called active. The sample holds actives, similar compounds and a random draw of the others, so the mix is not that of the screen. No stated cut-off is given here; in the data, active means activity change below about -30%; inactive means the rest. Some structures have more than one record in an assay (separate samples or runs), and their calls can disagree.
# Target: D(1A) dopamine receptor (Homo sapiens) (UniProt P21728)
# Test: Antagonist of Human D 1 Dopamine Receptor: qHTS
# Conditions: HEK293 TREx D1 cells, calcium flux, dopamine EC80; at 10 µM; stronger effect = lower value
# Method in brief: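 Antagonism measured as reduced calcium response to an EC80 dopamine addition following 180 s compound pre-read; cells were inducible HEK293 Trex D1 plated overnight at 30 C, read kinetically at 1 cycle/sec.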
# On the % scale 0 is the no-effect control and ±100 the full control effect.
# Chain of D(1A) dopamine receptor (Homo sapiens) (P21728 whole entry, looked up): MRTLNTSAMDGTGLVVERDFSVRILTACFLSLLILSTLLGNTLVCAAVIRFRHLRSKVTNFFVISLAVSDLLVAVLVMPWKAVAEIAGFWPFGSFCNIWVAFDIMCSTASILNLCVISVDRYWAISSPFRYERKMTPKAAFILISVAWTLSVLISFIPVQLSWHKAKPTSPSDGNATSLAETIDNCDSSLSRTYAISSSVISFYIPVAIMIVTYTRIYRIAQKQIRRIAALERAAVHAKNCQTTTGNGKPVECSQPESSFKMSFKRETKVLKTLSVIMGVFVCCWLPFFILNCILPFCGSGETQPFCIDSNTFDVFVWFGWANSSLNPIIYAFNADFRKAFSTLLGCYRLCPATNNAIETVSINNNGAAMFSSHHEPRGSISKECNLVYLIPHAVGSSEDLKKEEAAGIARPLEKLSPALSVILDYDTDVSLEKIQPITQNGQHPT
row,SMILES,"activity change, negative = inhibition"
1,O=C(CC(c1cccs1)N1Cc2ccccc2C1=O)Nc1ccc(F)c(F)c1 (centres undefined),-0.399% (inactive)
2,COc1ccc(-c2nc(Cn3c(=O)cc(C)c4c(C)nn(-c5ccccc5)c43)c(C)o2)cc1OC,0.18% (inactive)
3,Cc1ccc(CN(C(=O)c2ccccc2[N+](=O)[O-])c2ccccn2)cc1,-7.2% (inactive)
4,COc1cccc(NC(=S)C(C#N)=C2N(C)c3ccccc3N2C)c1,0.557% (inactive)
5,Cc1ccccc1OCc1nc2c3cnn(-c4ccccc4F)c3ncn2n1,3.88% (inactive)
6,CCCCC(CC)CNC(=O)C1CCN(S(=O)(=O)c2cccc3nsnc23)CC1 (centres undefined),5.74% (inactive)
7,CCC1CCCCN1C(=O)Cn1c(=O)n(CCCCCC(=O)NCc2ccccc2)c(=O)c2sccc21 (centres undefined),-26.9% (inactive)
8,Cc1ccc(-n2c(C)cc(/C=N/Nc3ccc([N+](=O)[O-])cn3)c2C)c(C)c1,-44.1% (active)
9,Cc1ccc(NC(=O)CSc2nc3c([nH]c4ccccc43)c(=O)n2-c2ccccc2)c(C)c1,-35.7% (active)
10,Cc1ccc2nc(COc3ccc(NC(=O)COc4ccccc4F)cc3)cc(=O)n2c1,0.203% (inactive)
11,C/C(=N\NC(=O)C1(C)CC1(Br)Br)c1ccc(C)cc1C (centres undefined),-58.1% (active)
12,COc1ccc(NC(=O)Cn2c(-c3ccc(OC)cc3)cn(-c3ccc(C)cc3)c2=O)cc1,3.29% (inactive)
13,CC(C)CCN(C(=O)Nc1ccc(Cl)c(Cl)c1)C(C)c1cccs1 (centres undefined),-22.4% (inactive)
14,CN(C)CCCNC(=S)N1CCN(c2nc(-c3ccccc3)cs2)CC1,-48% (active)
15,CCOc1ccc(OCC)c(NC(=O)c2c(C)nn(-c3ccccc3)c2-n2cccc2)c1,7.71% (inactive)
16,CC(=O)NCCn1c(SCC(=O)Nc2ccc(C)cc2)nc2ccccc2c1=O,1.17% (inactive) and -18.8% (inactive)
17,COc1ccc(NS(=O)(=O)c2ccc(NC(=S)NC(=O)CC(C)C)cc2)cc1,-6.91% (inactive)
18,Fc1ccc(CN2CCc3nc(Nc4ccccc4)ncc3C2)cc1F,5.84% (inactive)
19,COc1ccc(C(C[N+](=O)[O-])n2nc(C)cc2C)cc1 (centres undefined),13.7% (inactive)
20,COc1cccc(CNC(=O)Cc2csc3nc(-c4ccccc4)cn23)c1,8.74% (inactive)
21,COC(=O)c1ccc(NC(=O)c2cc(S(=O)(=O)N3CCC(C)CC3)cn2C)cc1,-19.2% (inactive)

row,SMILES,"activity change, negative = inhibition"
1,CCC(=O)Nc1ccc(S(=O)(=O)NCC2CCCO2)cc1 (centres undefined),-9.18% (inactive)
2,CC(=O)N1c2ccc(S(=O)(=O)N3CCC(C(=O)N4CCN(c5ccccc5)CC4)CC3)cc2CC1C (centres undefined),-7.84% (inactive)
3,CC1CCN(C(=O)C2CCN(S(=O)(=O)N3CCC4(CC3)OCCO4)CC2)CC1,-37.8% (active)
4,Fc1ccc2[nH]c3c(N4CCSCC4)ncnc3c2c1,-30.2% (active)
5,COc1ccc(CCNC(=O)c2ccccc2OCc2ccccc2)cc1,-35% (active)
6,CCCS(=O)(=O)c1ncc(Cl)c(C(=O)Nc2scc(-c3ccccc3)c2C(=O)OCC)n1,-10.7% (inactive)
7,CCNS(=O)(=O)c1cc(-c2nnc(Nc3cccc(C(F)(F)F)c3)c3ccccc23)ccc1C,-6.09% (inactive)
8,CC(C)CC(=O)NCC(c1ccc2c(c1)OCO2)N1CCN(c2ccc(F)cc2)CC1 (centres undefined),19.3% (inactive)
9,Cc1cc(C(=O)Nc2cccc(C(F)(F)F)c2)c2c(C)nn(-c3cccc(F)c3)c2n1,-34.4% (active)
10,Cn1c(=N)n(CC(O)c2cccs2)c2ccccc21 (centres undefined),-34.7% (active)
11,COc1ccc(OCC(=O)Nc2ccc(N3CCC(C)CC3)cc2)cc1,-33.3% (active)
12,CCc1ccc(N(CC)C(=O)CCn2cnc3onc(-c4ccc(F)cc4)c3c2=O)cc1,-6.1% (inactive)
13,Cc1ccc2c(c1)c1c(c(=O)n(-c3ccccc3)c(=O)n1CC(=O)c1ccc(Cl)cc1)n2C,-16% (inactive)
14,Cc1c(NC(=S)NCc2ccc(F)cc2)cccc1[N+](=O)[O-],-31.5% (active)
15,O=C1CCCc2c1[nH]c1ccc(Br)cc21,12% (inactive)
16,C/C(N)=C(/C#N)C(=O)COC(=O)C1=NN(c2ccccc2)C(=O)CC1,-6.72% (inactive)
17,Cn1c(=O)c2c(nc(SCC(=O)Nc3ccc(F)cc3)n2Cc2ccc(Cl)cc2)n(C)c1=O,-3.1% (inactive)
18,CCOc1ccccc1CNC(=O)c1ccc2c(c1)nc1n2CCC(C)C1 (centres undefined),-12.2% (inactive)
19,O=C(NCc1ccccc1)C1CCN(S(=O)(=O)c2ccc3[nH]c(=O)ccc3c2)CC1,16.6% (inactive)
20,CCC(C(=O)OCC(=O)Nc1c(Cl)cc(Cl)cc1Cl)c1ccccc1 (centres undefined),-5.4% (inactive)
21,O=C(c1ccc(F)c(S(=O)(=O)N2CCOCC2)c1)N(CCc1ccccc1)Cc1ccccc1,-39.2% (active)

row,SMILES,"activity change, negative = inhibition"
1,CCCCC12CN3CC(C)(CN(C1)C3c1ccc(O)c(OC)c1)C2=O (centres undefined),3.82% (inactive)
2,COc1ccc(C(=O)Nc2onc3c2CCCC3)cc1,-17.5% (inactive)
3,Cc1c(C(=O)NC(C)C2CC3CCC2C3)cccc1[N+](=O)[O-] (centres undefined),18.8% (inactive)
4,O=C(NCc1ccc2c(c1)CCN2C(=O)c1ccccc1)Nc1cc(F)ccc1F,1.84% (inactive)
5,CCN1CCC(N(Cc2ccc(F)cc2)C(=O)Nc2cc(C)ccc2C)CC1,-6.08% (inactive)
6,O=C(O)c1ccc(Nc2nc(-c3ccccc3)c3cc(Br)ccc3n2)cc1,-12.9% (inactive)
7,Cc1ccccc1CNC(=O)CCCn1nc(C)c2sc3ccccc3c2c1=O,-0.115% (inactive)
8,O=C(CC(=O)Nc1ccc(Cl)c(Cl)c1)N/N=C/c1ccc(O)cc1,-37.9% (active)
9,CC(C)(C)C(=O)NCCCNc1ccc([N+](=O)[O-])cc1,-35.6% (active)
10,O=S(=O)(NCC(c1ccccc1)N1CCc2ccccc21)c1ccccc1 (centres undefined),6.46% (inactive)
11,COc1ccc(NC(=O)Cn2c(=O)n(Cc3ccc(C(=O)NCc4ccccc4Cl)cc3)c(=O)c3ccccc32)cc1,-5.19% (inactive)
12,CCCN(CC1COc2ccccc2O1)C(=S)Nc1ccc(C)cc1 (centres undefined),-12.3% (inactive)
13,O=C(CSc1nccn1C1CCCC1)Nc1cc(C(F)(F)F)ccc1Cl,-16% (inactive)
14,CCOc1ccccc1Nc1ccc(C(=O)O)cc1[N+](=O)[O-],-11.5% (inactive)
15,O=S(=O)(Nc1ccccc1)c1ccc(NS(=O)(=O)c2cccs2)cc1,-3.97% (inactive)
16,COc1cc(CCC(=O)Nc2ccncc2Cl)cc(OC)c1OC,1.11% (inactive)
17,Cc1nnc(C)n1-c1ccc(C(=O)Nc2cccc(Br)c2)cc1,-6.55% (inactive)
18,Cc1c(C(=O)N(C)C)sc2c1c(=O)n(-c1ccc(F)cc1)c(=O)n2CC(=O)N(C)c1ccccc1,-0.832% (inactive)
19,Cc1ccc(NC(=O)c2oc3ccc(S(=O)(=O)N4CCCCC4)cc3c2C)cc1Cl,0.571% (inactive)
20,CC(=O)Nc1ccc(S(=O)(=O)Oc2ccc(Br)cc2C(=S)N2CCOCC2)cc1,0.681% (inactive)
21,CCCCn1c(CNC(=O)C23CC4CC(CC(C4)C2)C3)nnc1SCC(=O)Nc1ccc(C)cc1,1.21% (inactive)

row,SMILES,"activity change, negative = inhibition"
1,O=C(Nc1ccc([N+](=O)[O-])cc1)C1(c2ccccc2)CCOCC1,-11.2% (inactive)
2,CC(C)C[C@H](NC(=O)C1CCC(CNC(=O)[C@@H]2CCCN2C(=O)OC(C)(C)C)CC1)C(=O)O (some centres undefined),-1.98% (inactive)
3,COc1ccccc1CNS(=O)(=O)c1cc(Br)cc2c1N(C(C)=O)C(C)C2 (centres undefined),7.16% (inactive)
4,COc1ccc(-c2c(C)nn3c(N4CCC(C(=O)NCCC(C)C)CC4)cc(C)nc23)cc1OC,-5.31% (inactive)
5,O=C(CSc1oc(-c2ccco2)nc1S(=O)(=O)c1ccccc1)c1ccc(Cl)cc1,-17.4% (inactive)
6,S=c1[nH]nc(-c2ccco2)n1/N=C/c1ccc(Br)s1,-38.6% (active)
7,O=C(CSc1ccccc1)Nc1ccc(C(=O)Nc2cccc(O)c2)cc1,-29.1% (inactive)
8,CCOc1ccc2oc(=O)cc(CN3CCN(C(=O)c4ccc(F)cc4)CC3)c2c1,-25% (inactive)
9,CC(=O)N1CCCc2cc(S(=O)(=O)N3CCCC(C(=O)N4CCN(c5cccc(Cl)c5)CC4)C3)ccc21 (centres undefined),-14.3% (inactive) and -32% (active)
10,O=C(Cn1c(=O)n(Cc2ccccc2)c(=O)c2sc3ccccc3c21)Nc1ccccc1F,0.434% (inactive)
11,COc1ccc(-c2noc(-c3ccc(N4CCN(c5ccccc5)CC4)c([N+](=O)[O-])c3)n2)cc1OC,-6.01% (inactive)
12,CCc1ccccc1NC(=O)Cn1c(=O)n(-c2cccc(C)c2)c(=O)c2c1c1cc(OC)ccc1n2C,-1.63% (inactive)
13,COc1ccc(NC(=O)CSc2nnc(-c3cccs3)n2Cc2ccco2)cc1OC,8.42% (inactive)
14,CC(C)n1ncc2c(C(=O)NCc3ccccc3CN(C)C)cc(C3CC3)nc21,-37.6% (active)
15,CCOc1ccccc1C1CC(c2ccc(Cl)cc2)Nc2nc(N)nn21 (centres undefined),13.6% (inactive)
16,Cc1cc(Cl)ccc1OCCCC(=O)Nc1cccc(-n2cnnn2)c1,-32.2% (active)
17,Cc1cc(NC(=O)CC(C)C)cc(-c2nc3ncccc3o2)c1O,13.5% (inactive)
18,Cc1ccc(-c2nnc(SCC(=O)NCc3ccccc3)nc2-c2ccc(C)cc2)cc1,-16.8% (inactive)
19,Cc1cccc(NC(=O)N2CCC(CN3CCc4ccccc4C3)CC2)c1C,3.23% (inactive)
20,Cc1ccc(Cl)cc1N(C)C(=O)C1CCCN(c2ncnc3onc(-c4ccc(F)cc4)c23)C1 (centres undefined),3.58% (inactive)
21,CCOc1cc(C)c(Cl)cc1S(=O)(=O)n1nnc2ccccc21,-41.9% (active)
